# ± gives the standard deviation of the averaged measurements. The full ranking holds about 25,000 sequences; the median of “ln(normalized median fluorescence intensity)” is about 8.6, and the highest 2% start at about 10. The entries come from a sample that favours the highest values as a whole.
# Tested on: PfAP2-EXP AP2 domain (GST-tagged)
# Assay: gcPBM binding intensity (ln(normalized median fluorescence intensity)); higher = stronger DNA binding
# How it was run: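 Using an Agilent 4 × 180k array, primer-extended double-stranded 36-bp intergenic genomic probes and negative controls were exposed for 1 h to GST-fused P. falciparum DNA-binding domains expressed in E. coli. Binding was carried out in 1× PBS with 1% milk, 0.2 mg/ml BSA, 0.5% salmon testes DNA and 0.03% Triton X-100, and protein was detected with Alexa488 anti-GST antibody and a 488 nm scan. Binding intensity is the highest Masliner-normalised natural-log median intensity across replicate spots of either probe orientation.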
row,Sequence,gcPBM binding intensity (ln)
1,AAAAATTTAAGTGGGGGTACATTTTTTTAACACCTT [XGTACX_site1093],9.46 ± 0.48
2,TTTCTATTACGAACGTGTACATACATTATTCTTAAA [XGTACX_site5816],8.88 ± 0.26
3,TTGAATAAATTGGAATAAATATAATAAAATAAGGAA [XGTACX_negctrl_site302],8.62 ± 0.38
4,ATATTTTATACTTGCACACAAAATATATTAAAATGG [CACACA_site5139],8.47 ± 0.4
5,TTATATTTTTACAAGAGTACATATATATATATATAT [XGTACX_site5383],10.2 ± 0.31
6,AAAAAAAAAAAAAATACACACATATAAATATAAATA [CACACA_site6189],8.3 ± 0.49
7,TATATAATTGTCTTCACACACACATATATATATATA [CACACA_site2744],10 ± 0.3
8,ATATATATATATATATGTACACATATATATACTCAC [XGTACX_site8043],10 ± 0.4
9,CATATATAGATATATACACACATACATACATACATA [CACACA_site7748],8.55 ± 0.38
10,AAATTAAAATAATAATTCTACAAATTAATTTATCAT [XGTACX_negctrl_site44],7.97 ± 0.49
11,AATATTTTATTTTTTCTCATTAAAAATTTTTTTTTT [CACACA_negctrl_site364],8.46 ± 0.45
12,AATTATGGGGAAAAGACACACATATATATATATATA [CACACA_site2589],10.3 ± 0.31
13,AATATATACATACATACATGCATACATATATATAAC [TGCATGCA_site371],8.73 ± 0.23
14,GGTATACTCAAGTATACACACATATATATATATATA [CACACA_site5746],10.2 ± 0.45
15,TTTTCTTTTAAACATATATATATATATATATATATA [XGTACX_negctrl_site559],10.4 ± 0.23
16,TTTTTTTTTTTGTTCACACATATACTTTTATTTTGG [CACACA_site4250],8.72 ± 0.47
17,TAAAAAAAAAAAATGTGTACATATTATATATATCTT [XGTACX_site2615],8.22 ± 0.3
18,ATTATATAATTGTCTTCACACACACCGATATATATA [CACACA_site8883],8.93 ± 0.51
19,ACTAGTAAATTTATATGTACATATATATATATATAG [XGTACX_site2502],8.68 ± 0.24
20,AATACATTTATGAGCTGTACACATTTATTTGAGCTA [XGTACX_site7695],8.51 ± 0.27
21,ATATATATATATGTATGTACACATATTTTTTAACTT [XGTACX_site431],10.42 ± 0.042
22,TGTATATATAATAAAACACACATTTTTAATGTGCTC [CACACA_site1437],8.01 ± 0.3

row,Sequence,gcPBM binding intensity (ln)
1,ATCAGATATATATATTGTACATTTATATATAAATCA [XGTACX_site1960],8.46 ± 0.36
2,TTTAATAATATAATGTGTACTTAAAAATTTATATAT [XGTACX_site5821],8.29 ± 0.21
3,ATATATATAAATATATGTACATAAATATATTTGTAA [XGTACX_site6715],8.47 ± 0.42
4,TTTTTTTTTTTTTTTTTTTTTTTTTTTTTTTGGGGG [CACACA_negctrl_site1570],9.13 ± 0.49
5,ATATATATATATATGTGTACATATTTTTTTGAAGTG [XGTACX_site248],10.1 ± 0.29
6,ATCAAAAGAAAACACACACACATACATATATATATA [CACACA_site3795],9.81 ± 0.28
7,TATATATATATATATTGTACTTTATATGTTCTTATA [XGTACX_site7545],10.3 ± 0.11
8,TATATATATATATATACACACATATATATATTTATA [CACACA_site627],10.3 ± 0.18
9,TAAAGAGTTACCATTTGTACTTACGCACACATAAAA [XGTACX_site3145],8.45 ± 0.37
10,TTTAATATGAATTTATGTACATATATATATATATAT [XGTACX_site6337],10.2 ± 0.35
11,AAAAAACACTTAAGGTGTACCTTTTAATATAAGTAT [XGTACX_site2397],8.38 ± 0.3
12,AATATATTCCACATGTGTACATATATATATATATAT [XGTACX_site8006],10.3 ± 0.24
13,TACCTAAATAAATGGACACACACATATATATATATA [CACACA_site8407],10.1 ± 0.3
14,ATATATATATATATATGTACATAAACATATATATAT [XGTACX_site1064],10.2 ± 0.21
15,CATTATATGATTTATGTGCACATTCATTTATTTTAA,8.83 ± 0.099
16,CCTAAATAAATGGACACACACATATATATATATATA [CACACA_site1439],10.2 ± 0.32
17,CACAGACACGGACACACACACATATATATATATATA [CACACA_site5248],10.2 ± 0.26
18,TAAACAGACATATAAACACACATATAAACAGACATA [CACACA_site7214],8.69 ± 0.56
19,ATTTAGAAAAATAAAACACACATATATATGTAAATA [CACACA_site4113],8.66 ± 0.48
20,ATAATATATGAAAGTGGTACACAAAGGAAAATAAAA [XGTACX_site333],9.14 ± 0.57
21,CTTTAAGTTATATGAAGTACAATTTAAAAAAATGAA [XGTACX_site358],8.41 ± 0.38
22,ATATATATATATATATGTACATATTTTAATAATTAA [XGTACX_site8549],10.2 ± 0.23
